Data on 66 molecules can be found in PubChem BioAssay AID1347075 (National Center for Advancing Translational Sciences (NCATS), 2019).

Screen size: about 400,000 compounds; about 5,500 (1.4%) were called active. Roughly 9% stayed inconclusive and do not appear here. Calls follow the shape of the dose curve; as a rule, active = well fitted cell-killing curve with a large enough effect; inconclusive = small, poorly fitted or top-dose-only effect, or effect the other way; inactive = flat fitted curve, though single readings scatter. The list comes from a sample in which actives are over-represented; it also holds similar structures and randomly drawn compounds. A call without a number means that no potency is given here.
Potency is read from the fitted curve at half-maximal effect.

This assay in a line: qHTS assay for MDR1-selective chemotherapeutics: Primary screen using the parental adenocarcinoma cell KB-3-1. Also: nearly all actives have a fitted effect of over 60% in size. The settings on record: KB-3-1 viability, CellTiter-Glo ATP luminescence, 72 h; series mostly up to 46.1 µM. The source says:
A prime difficulty in effectively treating cancer is the development of cellular resistance to multiple structurally unrelated anticancer drugs, a phenomenon known as multidrug resistance (MDR). […] Numerous strategies to overcome P-gp-mediated MDR have been explored, including the design of drugs that evade recognition and efflux, and development of inhibitors to block efflux and restore drug accumulation. […] An alternative approach is to exploit resistance by identifying drugs that target MDR cells over the non-resistant parental cells from which they were selected. […] The development of MDR1-selective agents represents a new strategy for resolving multidrug resistance, as it remains a long-standing clinical challenge for cancer chemotherapy.
Our goal is to identify compounds that selectively kill P-gp-expressing MDR cells. We will identify MDR1-selective compounds by comparing toxicity of compounds in the screening library against parental, drug-naive (KB-3-1) adenocarcinoma cells as well as their drug-selected MDR sub-line (KB-V1). The differential toxicity of compounds against these two cell lines will be used to identify MDR1-selective compounds, whose cytotoxicity is potentiated, rather than diminished, by P-gp expression. This assay will be utilized to conduct a quantitative high-throughput screen (qHTS) in collaboration with the NIH Chemical Genomics Center to identify selective agents, and probe hits arising from the screen will be validated using secondary assays and characterized through a well-established follow-up research program. This screen was run against the entire NCGC library collection of about 400,000 compounds.
NIH Molecular Libraries Probe Production Network [MLPCN]
NIH Chemical Genomics Center [NCGC]
PI: Michael Gottesman PhD, National Cancer Institute, NIH
Briefly, 5 microL of media containing either KB-3-1 cells (columns 1-2, 4-48) are dispensed into Greiner white, treated solid-bottom 1536-well assay plates (media-only control is added to column 3). Compounds are then transferred via Kalypsys pin tool equipped with 1536-pin array (10 nL slotted pins, V&P Scientific, San Diego, CA). Following addition of compound, the plates are incubated at 37 degrees C for 72 hours. CellTiter-Glo (2.5 µL/well) is then added, and the plates are read in a ViewLux reader (Perkin-Elmer, clear luminescence filter, 1 second exposure, 1x binning) following a 10 minute incubation. All cells are dispensed in DMEM phenol-red free media containing 10% FBS.
Library plates were screened starting from the lowest and proceeding to the highest concentration. Vehicle-only plates, with DMSO being pin-transferred to columns 5-48, will be inserted uniformly at the beginning and the end of each library in order to monitor and record any shifts in the background, which can be affected by reagent dispensers or loss in enzyme activity over time. Screening data will be corrected, normalized, and concentration-effect relationships will be derived by using publicly-available NCGC, NCATS curve fitting algorithms (http://ncgc.nih.gov/pub/openhts).
(Quantitative high-throughput screening tests each substance at several concentrations.)
For the molecule `O=C(CSCc1cccs1)N1CCCC1`, the Potency result was “inactive”.

On to `CCc1ccc(C(=O)CC2(O)C(=O)N(CCc3ccccc3)c3ccc(Br)cc32)cc1` (stereo unspecified), for which the Potency entry is “inactive”.

For the molecule `O=S(=O)(CCc1nc2ccccc2o1)c1ccc(Cl)cc1`, the Potency result was “inactive”.

As to `O=C(O)c1ccc(CSc2nc3cccnc3n2Cc2cccc(F)c2)cc1`, the Potency entry was “inactive”.

With `CCN1CCN(C(c2ccc(C)cc2)c2c(O)cc(C)n(Cc3ccco3)c2=O)CC1` (stereo unspecified), the Potency entry is “inactive”.

Take `Cc1cc(C)c(NC(=O)c2cc3sc(Cl)cc3n2C)c(C)c1`: the Potency result was “inactive”.

In the case of `Cc1ccc(Cc2cnc(NC(=O)/C(C#N)=C/c3ccc(-c4cccc([N+](=O)[O-])c4)o3)s2)cc1`, the Potency was 14.6 µM (active).

Regarding `Cc1ccc(Oc2c(C(F)(F)F)oc3c(CN4CCCCC4)c(O)ccc3c2=O)cc1`, the Potency entry was “inactive”.

`COc1ccccc1N1CCN(C(=O)c2cc(=O)c3cc(C)ccc3o2)CC1`: the Potency is 13 µM (active).

On to `Cc1cccc(N2CCN(C(=O)c3ccc(Nc4nc5ccccc5n5nnnc45)cc3)CC2)c1C`, for which the Potency entry was “inactive”.

For the molecule `CC(=N\NC(=O)c1cc(Br)ccc1O)/C(=N/O)C(=O)Nc1ccccc1`, the Potency result was “inactive”.

With `Cc1ccc(C=O)cc1Cl`, the Potency entry was “inactive”.

With `CC(=O)N1CCCc2cc(S(=O)(=O)N3CCC(C(=O)NCc4ccc(C)cc4)CC3)ccc21`, the Potency entry is “inactive”.

With `CC1(Cc2ccccc2C#N)C(=O)Nc2ccc(-c3ccc4[nH]ccc4c3)cc21` (stereo unspecified), the Potency is 6.51 µM (active).

With `COc1ccc(CCN2C(=O)N(c3cccc(OC)c3)C(=O)C2CC(=O)Nc2ccccc2)cc1` (stereo unspecified), the Potency result was “inactive”.

As to `CCCc1cc(-c2nc(-c3ccc(C)cc3)cs2)ccn1`, the Potency is 11.6 µM (active).

As to `Cc1oc2c(c1C(=O)Nc1ccc(F)c(F)c1)C1=NCCN1C=N2`, the Potency entry was “inactive”.

As for `COc1ccccc1CC1(C)C(=O)Nc2ccc(OC(F)(F)F)cc21` (stereo unspecified), the Potency result was “inactive”.

`Cc1ccccc1-c1cc(C(=O)NCC2CC2)n(CC2CC(c3cccnc3)=NO2)n1` (stereo unspecified): the Potency entry was “inactive”.

For the molecule `O=C(Cn1ncc(N2CCCC2)c(Br)c1=O)c1ccc(Cl)cc1`, the Potency result was “inactive”.

Consider `COc1ccccc1C1=CC(=O)CCC1`, for which the Potency result is “inactive”.

Turning to `COc1ccc(-c2nn(CC(=O)Nc3ccccc3F)c3c2cnc2ccc(F)cc23)cc1`, the Potency entry was “inactive”.

For the molecule `CCCC1=Nc2cc(C(=O)NCCN3CCCC3)ccc2Sc2ccccc21`, the Potency entry is “inactive”.

As for `C/C(=N/NC(=O)CC(=O)N/N=C(\C)c1ccc([N+](=O)[O-])cc1)c1ccc([N+](=O)[O-])cc1`, the Potency result is “inactive”.

With `O=C(Cn1nc(CNc2ccc(Cl)cc2)[n+]2c1CCCCC2)c1ccc(Cl)cc1`, the Potency is 16.4 µM (active).

With `NC(=O)Nc1ccc(/C=C/c2ccnc3ccccc23)cc1`, the Potency result is “inactive”.

As for `CCOc1ccccc1CNC(=O)c1cnc2c(-c3ccc(OCC)c(OCC)c3)c(C)nn2c1C`, the Potency result is “inactive”.

As for `CCOc1ccc(-n2c(O)c(/C=N/Nc3nc(C)cc(C)n3)c3ccccc3c2=O)cc1`, the Potency was 20.6 µM (active).

Take `COc1cccc(N2CCN(S(=O)(=O)c3cc(Br)cc4c3N(C(=O)C3CC3)CC4)CC2)c1`: the Potency entry is “inactive”.

On to `O=C(Nc1cccc(S(=O)(=O)Nc2ccc(Cl)cc2)c1)c1ccc2c(c1)OCCO2`, for which the Potency is 8.2 µM (active).

Turning to `COC(=O)c1ccc(S(=O)(=O)N2CCc3ccccc3C2)cc1`, the Potency result is “inactive”.

On to `CC(=O)c1c(C)[nH]c(C(=O)COc2ccc3c(C)cc(=O)oc3c2)c1C`, for which the Potency is 14.6 µM (active).

Regarding `COc1ccc(Cl)cc1NC(=O)CN(C)C(=O)c1cc(-c2cccs2)nn1-c1ccccc1`, the Potency is 20.6 µM (active).

For the molecule `CCCCOC(=O)CSc1ncnc2sc3c(c12)CCC(C)C3` (stereo unspecified), the Potency entry is “inactive”.

In the case of `CC1(C)C=Cc2c(ccc(C(=O)/C=C/c3ccccc3)c2O)O1`, the Potency entry is “inactive”.

Consider `Cc1[nH]n(-c2cccc(Cl)c2)c(=O)c1/C=N/n1c(C)nc2ccccc2c1=O`, for which the Potency was 10.3 µM (active).

With `COc1ccc2cc(CNc3ccc(OC)c(OC)c3)c(=O)n(CC(=O)Nc3ccccc3F)c2c1`, the Potency entry was “inactive”.

Take `NC(=O)CSc1nc2c(oc3ccccc32)c(=O)n1Cc1ccccc1`: the Potency result was “inactive”.

With `COc1ccc(-c2c(C)cc3oc(=O)cc(-c4ccccc4)c3c2C)cc1C=O`, the Potency entry is “inactive”.

For `Cc1cc(C)cc(NC(=O)Cn2c(=O)c3ccccc3n3nncc23)c1`, the Potency result was “inactive”.

For the molecule `COc1ccc(-c2noc(CCC(=O)N(C)c3ccccc3C)n2)cc1`, the Potency result is “inactive”.

`Cc1ccc(Nc2ccc3cc(S(=O)(=O)N4CCCCC4)ccc3n2)cc1F`: the Potency entry was “inactive”.

For the molecule `COc1ccc(CN2C(=O)C(NC(=O)c3cccc(C)c3)(C(F)(F)F)N=C2c2ccccc2)cc1` (stereo unspecified), the Potency result is “inactive”.

On to `COc1ccc2sc(-c3ccc(S(C)(=O)=O)cc3)c(-c3ccc(C(N)=O)cc3)c2c1`, for which the Potency entry is “inactive”.

On to `COc1ccc(NC(=O)CSc2nnc(-c3nnn(-c4ccc(F)cc4)c3C)o2)cc1`, for which the Potency entry was “inactive”.

Turning to `CC(Nc1ccc(-c2nc(-c3ccco3)no2)cc1[N+](=O)[O-])c1ccccc1` (stereo unspecified), the Potency entry was “inactive”.

Turning to `CCCC(=O)Nc1cc(OCC)c(NC(=O)NC2CCCCC2)cc1OCC`, the Potency entry was “inactive”.

Regarding `O=C(CSc1ccsc1[N+](=O)[O-])N1CCCCC1`, the Potency is 18.4 µM (active).

As for `CCn1cc(C(=O)NCc2ccccc2)c(=O)c2cc(S(=O)(=O)N3CCCCC3)ccc21`, the Potency result was “inactive”.

For `CCCCC(CCCC)c1ccc(C=Nc2ccc(/C=C/c3ccnc4ccccc34)cc2)cc1`, the Potency entry was “inactive”.

Regarding `CCc1ccc(S(=O)(=O)n2ccnc2)cc1`, the Potency entry was “inactive”.

In the case of `CN(C)S(=O)(=O)c1ccc(C(=O)N(Cc2cccnc2)c2nc3c(F)cc(F)cc3s2)cc1`, the Potency entry is “inactive”.

Regarding `Cc1ccc(-c2nnc3ccc(SCC(N)=O)nn23)cc1`, the Potency result was “inactive”.

On to `NS(=O)(=O)c1ccc(NC(=O)COc2ccc(S(=O)(=O)NC3CCCCC3)cc2)cc1`, for which the Potency entry is “inactive”.

`Cc1ccc(C(=O)Nc2cc3c(cc2N2CCCC2)n(C)c(=O)c(=O)n3C)cc1`: the Potency result was “inactive”.

With `Cc1ccc(C)c(Oc2c(C(F)(F)F)oc3c(CN4CCN(C)CC4)c(O)ccc3c2=O)c1`, the Potency entry is “inactive”.

On to `COc1ccc(S(=O)(=O)NCc2cccn2Cc2cccc(C)c2)cc1`, for which the Potency entry is “inactive”.

In the case of `Cn1ccc(=NC=C(C#N)C#N)c2ccccc21`, the Potency result was “inactive”.

Regarding `O=C(NCCC1=CCCCC1)c1ccc2c(c1)N(Cc1ccccc1F)C(=O)c1ccccc1S2(=O)=O`, the Potency entry is “inactive”.

With `CCCn1c(=N)c(C(=O)NCc2ccccc2)cc2c(=O)n3cccc(C)c3nc21`, the Potency result is “inactive”.

For the molecule `CCCCCn1c(=O)[nH]c2cc(C(=O)Nc3ccc(F)cc3)ccc2c1=O`, the Potency entry was “inactive”.

`CCOC(=O)c1ccc(N2C(=O)c3[nH]nc(-c4ccccc4)c3C2c2ccc(C(C)C)cc2)cc1` (stereo unspecified): the Potency was 18.4 µM (active).

For the molecule `Cc1ccc(CNC(=O)CSc2c(C)cnc3c2c(=O)n(C)c(=O)n3C)cc1`, the Potency result is “inactive”.

Turning to `COc1ccccc1NC(=O)CN1C(=O)c2ccccc2Sc2ccc(C(=O)N3CCCC3)cc21`, the Potency entry was “inactive”.

For the molecule `Cc1cc(NC(=O)COc2ccccc2C#N)no1`, the Potency result is “inactive”.

Take `O=C(NCC(c1cccnc1)N1CCc2ccccc21)c1cccc(C(F)(F)F)c1` (stereo unspecified): the Potency entry was “inactive”.
